Experimental data reported in PubChem BioAssay (NCATS).
Records with an inconclusive call do not appear. The source made the active and inactive calls. The call rests on the fitted dose curve; in most records, active means well fitted inhibition curve with a large enough effect; inconclusive means small, poorly fitted or top-dose-only effect; inactive means flat fitted curve, though single readings scatter.

What was measured:
Assay in all cases: qHTS profiling for inhibitors of Plasmodium falciparum proliferation (AID 504749); further: nearly all actives have a fitted effect of over 60% in size
Settings in all cases: P. falciparum in erythrocytes, SYBR Green DNA, 72 h; series mostly up to 28.7 µM
[1] = system: CP238
In short: (§1)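 P. falciparum-infected erythrocytes (0.3% parasitemia, 2.5% hematocrit final) were exposed to compounds for 72 h at 37 C in 5% CO2, then lysed with SYBR Green buffer overnight at room temperature; parasite DNA fluorescence was normalized to artemisinin and DMSO controls.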

[2] = system: CP247
In short: as §1

[3] = system: CP250
In short: as §1

[4] = system: CP252
In short: as §1

[5] = system: CP256
In short: as §1

[6] = system: CP260
In short: as §1

[7] = system: CP262
In short: as §1

[8] = system: CP265
In short: as §1

[9] = system: CP266
In short: as §1

[10] = system: CP268
In short: as §1

[11] = system: CP269
In short: as §1

[12] = system: CP286
In short: as §1

[13] = system: CP291
In short: as §1

[14] = system: CP297
In short: as §1

[15] = system: CP305
In short: as §1

[16] = system: CP315
In short: as §1

[17] = system: CP325
In short: as §1

[18] = system: CP329
In short: as §1

[19] = system: CP335
In short: as §1

[20] = system: DFO2036
In short: as §1

[21] = system: DIV14
In short: as §1

[22] = system: DIV17
In short: as §1

[23] = system: DIV30
In short: as §1

[24] = system: Dd2
In short: as §1

[25] = system: ECU
In short: as §1

[26] = system: FAB9
In short: as §1

[27] = system: GB4
In short: as §1

[28] = system: HB3
In short: as §1

[29] = system: ICS
In short: as §1

[30] = system: JCK
In short: as §1

Measured: Potency

O=C(O)[C@H]1C[C@@H](CP(=O)(O)O)CCN1
inactive: all assays above
